According to PubChem BioAssay AID1159580 (chemical genetic matrix, 2015):
Out of some 5,500 compounds screened, about 2,000 (36%) were called active. Another 18% or so got no clear call; they are omitted. No stated cut-off is given here; in the data, active means normalized growth mostly below about 0.91 (no sharp cut-off); inconclusive means no clear call, values can overlap the other calls; inactive means mostly above about 0.92. The list shows a part of the results.

Experiment: chemical genetic growth profiling, strain panel (AID 1159580);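 further: tested at 20 µM; growth read once vehicle control cultures reached saturation at 30 °C; 1 = growth at the plate median or of vehicle wells; lower values mean less growth of the strain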
Details: growth OD

Measured: normalized growth

C1CCN2C[C@@H]3C[C@H](CN4CCCC[C@@H]34)[C@H]2C1
inactive: S. cerevisiae deletion strains, locus YJR066W, strain TOR1, active compounds read low 0.988 | S. cerevisiae deletion strains, locus YJR075W, strain HOC1, active compounds read low 1.01 | S. cerevisiae deletion strains, locus YKL009W, strain mrt4, active compounds read low 0.994 | S. cerevisiae deletion strains, locus YKL068W, active compounds read low 0.999 | S. cerevisiae deletion strains, locus YKL085W, strain MDH1 (second series), active compounds read low 1.02 | S. cerevisiae deletion strains, locus YKL085W, strain MDH1, active compounds read low 1.02 | S. cerevisiae deletion strains, locus YKL160W, strain elf1, active compounds read low 0.987 | S. cerevisiae deletion strains, locus YKL190W, strain CNB1, active compounds read low 1.02 | S. cerevisiae deletion strains, locus YKR001C, strain vps1, active compounds read low 0.996 | S. cerevisiae deletion strains, locus YKR026C, strain gcn3, active compounds read low 1.01 | S. cerevisiae deletion strains, locus YKR091W, strain srl3, active compounds read low 1 | S. cerevisiae deletion strains, locus YLL001W, strain dnm1, active compounds read low 0.999 | S. cerevisiae deletion strains, locus YLL026W, active compounds read low 1.01 | S. cerevisiae deletion strains, locus YLL041C, strain sdh2, active compounds read low 0.999 | S. cerevisiae deletion strains, locus YLR027C, strain aat2, active compounds read low 0.992 | S. cerevisiae deletion strains, locus YLR039C, strain RIC1, active compounds read low 1.06 | S. cerevisiae deletion strains, locus YLR058C, strain SHM2, active compounds read low 1.01 | S. cerevisiae deletion strains, locus YLR102C, strain apc9, active compounds read low 0.993 | S. cerevisiae deletion strains, locus YLR113W, strain HOG1, active compounds read low 1.01 | S. cerevisiae deletion strains, locus YLR221C, strain rsa3, active compounds read low 1.03 | S. cerevisiae deletion strains, locus YLR258W, strain gsy2, active compounds read low 1.01 | S. cerevisiae deletion strains, locus YLR262C, strain YPT6 (second series), active compounds read low 1.04 | S. cerevisiae deletion strains, locus YLR262C, strain YPT6, active compounds read low 1.1 | S. cerevisiae deletion strains, locus YLR268W, strain sec22, active compounds read low 0.996 | S. cerevisiae deletion strains, locus YLR320W, strain mms22, active compounds read low 1.04 | S. cerevisiae deletion strains, locus YLR330W, strain CHS5, active compounds read low 1.02 | S. cerevisiae deletion strains, locus YLR342W, strain FKS1 (second series), active compounds read low 0.996 | S. cerevisiae deletion strains, locus YLR342W, strain FKS1, active compounds read low 1 | S. cerevisiae deletion strains, locus YLR357W, strain rsc2, active compounds read low 1.02 | S. cerevisiae deletion strains, locus YLR370C, strain arc18, active compounds read low 1.01 | S. cerevisiae deletion strains, locus YLR371W, strain rom2, active compounds read low 0.999 | S. cerevisiae deletion strains, locus YLR384C, strain iki3, active compounds read low 1.01 | S. cerevisiae deletion strains, locus YLR418C, strain cdc73, active compounds read low 0.98 | S. cerevisiae deletion strains, locus YML016C, strain PPZ1, active compounds read low 0.997 | S. cerevisiae deletion strains, locus YML032C, strain rad52, active compounds read low 0.994 | S. cerevisiae deletion strains, locus YML120C, strain ndi1, active compounds read low 1.01 | S. cerevisiae deletion strains, locus YML124C, strain tub3, active compounds read low 1.01 | S. cerevisiae deletion strains, locus YMR058W, strain fet3, active compounds read low 1.01 | S. cerevisiae deletion strains, locus YMR078C, strain ctf18, active compounds read low 1 | S. cerevisiae deletion strains, locus YMR125W, strain sto1, active compounds read low 0.995 | S. cerevisiae deletion strains, locus YMR129W, active compounds read low 1.03 | S. cerevisiae deletion strains, locus YMR205C, strain PFK2, active compounds read low 0.997 | S. cerevisiae deletion strains, locus YMR223W, strain ubp8, active compounds read low 1.01 | S. cerevisiae deletion strains, locus YMR231W, strain pep5, active compounds read low 1.01 | S. cerevisiae deletion strains, locus YMR307W, strain GAS1, active compounds read low 1.02 | S. cerevisiae deletion strains, locus YNL067W, strain RPL9B, active compounds read low 1.01 | S. cerevisiae deletion strains, locus YNL071W, strain lat1, active compounds read low 1.01 | S. cerevisiae deletion strains, locus YNL153C, strain GIM3, active compounds read low 1.01 | S. cerevisiae deletion strains, locus YNL183C, strain NPR1, active compounds read low 0.98 | S. cerevisiae deletion strains, locus YNL209W, strain ssb2, active compounds read low 1.01 | S. cerevisiae deletion strains, locus YNL233W, strain BNI4, active compounds read low 1.01 | S. cerevisiae deletion strains, locus YNL248C, strain rpa49, active compounds read low 1.03 | S. cerevisiae deletion strains, locus YNL250W, strain rad50, active compounds read low 1.02 | S. cerevisiae deletion strains, locus YNL271C, strain bni1, active compounds read low 1.01 | S. cerevisiae deletion strains, locus YNL298W, strain CLA4, active compounds read low 0.994 | S. cerevisiae deletion strains, locus YNL307C, strain MCK1, active compounds read low 1.01 | S. cerevisiae deletion strains, locus YNL322C, strain KRE1 (second series), active compounds read low 1.01 | S. cerevisiae deletion strains, locus YNR049C, strain mso1, active compounds read low 1.01 | S. cerevisiae deletion strains, locus YNR052C, strain pop2, active compounds read low 1.02 | S. cerevisiae deletion strains, locus YOL006C, strain TOP1, active compounds read low 1.08 | S. cerevisiae deletion strains, locus YOL012C, strain htz1 1.61 | S. cerevisiae deletion strains, locus YOL147C, strain pex11, active compounds read low 1 | S. cerevisiae deletion strains, locus YOR001W, strain rrp6, active compounds read low 1.02 | S. cerevisiae deletion strains, locus YOR061W, strain CKA2, active compounds read low 1.01 | S. cerevisiae deletion strains, locus YOR069W, strain VPS5, active compounds read low 1 | S. cerevisiae deletion strains, locus YOR070C, strain gyp1, active compounds read low 1.02 | S. cerevisiae deletion strains, locus YOR080W, strain dia2, active compounds read low 0.999 | S. cerevisiae deletion strains, locus YOR083W, strain WHI5, active compounds read low 0.979 | S. cerevisiae deletion strains, locus YOR106W, strain vam3, active compounds read low 1 | S. cerevisiae deletion strains, locus YOR136W, strain idh2, active compounds read low 0.998 | S. cerevisiae deletion strains, locus YOR144C, strain elg1, active compounds read low 0.989 | S. cerevisiae deletion strains, locus YOR184W, strain ser1, active compounds read low 0.995 | S. cerevisiae deletion strains, locus YOR231W, strain MKK1, active compounds read low 1.03 | S. cerevisiae deletion strains, locus YOR265W, strain rbl2, active compounds read low 1 | S. cerevisiae deletion strains, locus YOR270C, strain vph1, active compounds read low 1.05 | S. cerevisiae deletion strains, locus YOR290C, strain snf2, active compounds read low 0.979 | S. cerevisiae deletion strains, locus YOR316C, strain cot1, active compounds read low 1 | S. cerevisiae deletion strains, locus YPL051W, strain arl3, active compounds read low 0.999 | S. cerevisiae deletion strains, locus YPL055C, strain LGE1, active compounds read low 1.02 | S. cerevisiae deletion strains, locus YPL078C, strain atp4, active compounds read low 0.978 | S. cerevisiae deletion strains, locus YPL106C, strain sse1, active compounds read low 1.01 | S. cerevisiae deletion strains, locus YPL240C, strain hsp82, active compounds read low 0.999 | S. cerevisiae deletion strains, locus YPL241C, strain CIN2, active compounds read low 1 | S. cerevisiae deletion strains, locus YPL256C, strain CLN2, active compounds read low 1.06 | S. cerevisiae deletion strains, locus YPR119W, strain clb2, active compounds read low 0.999 | S. cerevisiae deletion strains, locus YPR141C, strain kar3, active compounds read low 1 | S. cerevisiae deletion strains, locus YPR163C, strain tif3, active compounds read low 1 | S. cerevisiae deletion strains, locus YPR167C, strain met16, active compounds read low 1.02 | S. cerevisiae deletion strains, strain wtn01, active compounds read low 1.01 | S. cerevisiae strains, strain wild type, active compounds read low 1.02
